# Measured values as given in publication PMC5540273 (PLoS ONE, 2017).
# Tests used:
# Conditions in all cases: concentration: 1 μM, replicates: in singlicate; n = 1
# [1] = test system: T1, RSK2(Kin.Dom.1-N-terminal)
# T1 construct: gene RPS6KA3
# [2] = test system: T2, RSK2(Kin.Dom.2-C-terminal)
# T2 construct: gene RPS6KA3
# [3] = test system: T3, RSK3(Kin.Dom.1-N-terminal)
# T3 construct: gene RPS6KA2
# [4] = test system: T4, RSK3(Kin.Dom.2-C-terminal)
# T4 construct: gene RPS6KA2
# [5] = test system: T5, RSK4(Kin.Dom.1-N-terminal)
# T5 construct: gene RPS6KA6
# [6] = test system: T6, RSK4(Kin.Dom.2-C-terminal)
# T6 construct: gene RPS6KA6
# [7] = test system: S6K1
# [8] = test system: SBK1
# [9] = test system: SGK2
# [10] = test system: SGK3
# [11] = test system: SGK
# [12] = test system: SIK2
# [13] = test system: SIK
# [14] = test system: SLK
# [15] = test system: T7, SNARK
# T7 construct: gene NUAK2
# [16] = test system: SNRK
# [17] = test system: SRC
# [18] = test system: SRMS
# [19] = test system: SRPK1
# [20] = test system: SRPK2
# 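Note: KINOMEscan kinase panel screen.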
Structure (SMILES),%Inh [1] [%],%Inh [2] [%],%Inh [3] [%],%Inh [4] [%],%Inh [5] [%],%Inh [6] [%],%Inh [7] [%],%Inh [8] [%],%Inh [9] [%],%Inh [10] [%],%Inh [11] [%],%Inh [12] [%],%Inh [13] [%],%Inh [14] [%],%Inh [15] [%],%Inh [16] [%],%Inh [17] [%],%Inh [18] [%],%Inh [19] [%],%Inh [20] [%]
O=C(NCCNc1ccnc(Nc2ccc(F)cc2)n1)Nc1ccccc1F [GSK1379880],0,0,0,0,0,2,9,41,0,0,0,0,0,11,0,0,6,0,5,0
CCc1ccnc(/C=C/c2n[nH]c3cc(Sc4ccccc4C(=O)NC)ccc23)c1,8,0,13,6,18,12,6,16,0,24,0,0,0,0,10,0,4,100,53,0
O=c1cc(N2CCOCC2)nc2n(Cc3cccc4ccccc34)ccn12 [GSK2333389],0,0,2,0,0,8,0,14,0,0,0,0,0,0,0,0,0,0,29,0
c1ccc(-c2cc(-c3c[nH]nc3-c3ccccn3)ccn2)cc1 [GW576604],0,0,0,4,0,8,0,0,0,0,0,0,0,0,0,0,0,0,24,9
CSc1ccc(-c2cc3ncnc(SCC(=O)O)c3s2)cc1,0,0,0,20,0,19,0,0,0,6,0,0,25,0,0,0,0,0,0,100
CC(C)Oc1ccc2c(-c3ccnc(Nc4ccc(N5CCN(C)CC5)cc4)n3)cnn2n1 [GW696155],44,28,7,77,0,95.1,44,88,52,58,88,83,79,10,99.6,23,66,0,85,54
O=c1cc(N2CCOCC2)nc2n(Cc3cccc(Cl)c3Cl)c(C3CC3)nn12 [GSK2358994],0,18,0,17,0,21,15,0,20,0,30,0,0,46,0,0,22,0,17,0
NS(=O)(=O)CCc1cccc(Nc2nccc(-c3c(-c4cccc(NC(=O)c5c(F)cccc5F)c4)nn4ccccc34)n2)c1 [GSK336735],15,0,45,0,0,2,20,27,0,3,0,37,94.7,97.7,86,0,97.8,98.8,62,0
Fc1ccc(-c2nn3c(OCC(F)(F)F)cccc3c2-c2ccncc2)cc1 [GW514784],0,0,3,8,0,89,0,2,9,0,15,0,0,0,0,0,0,0,29,0
COc1ccc(COc2cc(-n3cnc4ccccc43)sc2C(N)=O)cc1 [GSK1024304],18,16,17,5,2,23,0,0,10,1,0,0,0,9,2,0,0,0,29,0
